Sampled rows, rich in hits. Any-hit rate of the full collection: about 4.1%.
tim23-1 inh – tim23-1 yeast growth inhibition | S. cerevisiae tim23-1 growth, BacTiter-Glo luminescence, 24 h | inhibition, % at 20 µM | 1.3% of 330,000 active | AID 463212;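 active = growth inhibition of the mutant yeast at or above 50%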;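 note: temperature-sensitive mutant grown at 25 °C; plate controls were DMSO-treated mutant yeast for no effect and medium wells lacking yeast for full effect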
TIM10 inh – TIM10 yeast growth inhibition | S. cerevisiae TIM10 strain growth, BacTiter-Glo luminescence, 24 h | AID 463195 | inhibition, % at 10 µM | 1.4% of 330,000 active;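 active = inhibition of 40% or more at the single tested concentration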;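 note: wild-type TIM10 isogenic control strain grown at permissive 25 °C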
NLRP3 yeast inh – blocks the NALP3 inflammasome reconstituted in yeast | Yeast reconstituted NLRP3/ASC/caspase-1, beta-gal luminescence, 24 h | inhibition, % at 10 µM | 0.39% of 330,000 active;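 active = inhibition of 50% or more; inactive = inhibition below 50%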;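 note: plate controls were induced DMSO wells for no effect and uninduced yeast grown without galactose for full effect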
NALP1 inh – blocks the NALP1 inflammasome reconstituted in yeast. S. cerevisiae NALP1/ASC/caspase-1 growth, X-gal OD620, 72 h. inhibition, % at 10 µM. 0.61% of 280,000 active; in the data active = inhibition mostly above about 24%, no sharp cut-off; inactive = mostly below about 32%
tim10-1 inh – inhibits growth of tim10-1 mutant yeast; S. cerevisiae tim10-1 ts strain growth, BacTiter-Glo, 24 h; inhibition, % at 20 µM; 2.2% of 330,000 active;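 active = inhibition of at least 40%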;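 note: mutant grown at 25 °C; 0% = DMSO wells with yeast and 100% = wells holding no yeast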
tim23-1 confirm – confirmation of tim23-1 mutant yeast growth inhibitors; inhibition, % at 20 µM; S. cerevisiae tim23-1 growth, BacTiter-Glo luminescence, 24 h; shares compounds with tim23-1 inh; 83% of 4,400 active;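 active = inhibition above about 39% in either of two replicate wells at 20 µM, limit read from the data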;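 note: temperature-sensitive tim23-1 mutant grown at 25 °C; 0% = DMSO wells with yeast and 100% = medium wells without yeast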
The depositor's hits bear a star; x = not tested or not shown.

SMILES	tim23-1 inh	TIM10 inh	NLRP3 yeast inh	NALP1 inh	tim10-1 inh	tim23-1 confirm
CC(C)(CO)NC(=O)Nc1ccc(Cl)c(Cl)c1	11	-6	1	3	16	x
COC(=O)c1cc2ccccc2c(-c2c(O)ccc3ccccc23)c1O	69*	34	9	-31	-4	-30
COc1ccc(Nc2nc3ccccc3n3cnnc23)cc1Cl	57*	12	25	23	21	5
COc1ccccc1NC(=O)c1ccc(NC(=O)COC(=O)C2(C)CC2(Cl)Cl)cc1 (stereo unspecified)	45	29	15	14	37	x
N=C(N)N=Nc1c(O)[nH]c2ccc(Br)cc12	1	7	8	10	3	x
CCC(C)[C@H](N)c1nnc(SCC(=O)Nc2ccc(C)cc2C)o1 (stereo partly specified)	6	12	-11	-6	14	x
CCOc1ccc(S(=O)(=O)N2CCOCC2)cc1NC(=O)CCOc1ccc(C(C)(C)C)cc1	-5	11	21	x	-3	x
Cc1cccc(C)c1OCC(=O)Nc1cccc(NC(=O)c2ccco2)c1	56*	31	11	0	27	49*
O=C(Nc1ccccc1)c1ccc2c(c1)OCCO2	44	29	37	-1	-2	x
Cc1c(O)cc2c(c1O)C(=O)CC(c1ccccc1)O2 (stereo unspecified)	51*	31	0	1	38	48*
COC(=O)c1ccc(-c2ccc(C(c3c(C)[nH][nH]c3=O)c3c(C)[nH][nH]c3=O)o2)cc1	57*	-6	12	19	0	37*
COc1cccc(NC(=O)CSc2ccc3nnc(CCNC(=O)c4ccccc4)n3n2)c1	-11	-6	16	6	2	x
O=C(Cn1cc(C(F)(F)F)cc(Cl)c1=O)NCCc1ccccc1	-5	8	12	x	-13	x
Cc1ccc(C(=O)Nc2nc(COc3ccccc3)cs2)s1	52*	-2	44	x	-65	38
O=C(CSc1nnc(-c2ccncc2)o1)NC1C2CC3CC(C2)CC1C3 (stereo unspecified)	18	-5	1	30	9	x
CCc1ccc2c(c1)C1(C(=O)N2)N2CCCC2C(C(=O)c2ccc3ccccc3c2)C12C(=O)Nc1ccccc12 (stereo unspecified)	34	33	3	27	38	x
Cn1c(SC/C=C/c2ccccc2)nnc1-c1cccs1	57*	-4	36	18	6	45*
O=c1c2ccccc2nc2c3ccccc3c(Cl)nn12	x	x	x	0	x	x
O=Cc1cc2ccccc2nc1SCc1ccc(Cl)c(Cl)c1	60*	8	5	21	19	44*
COc1cccc(NC2=C(NCCO)C(=O)c3ccccc3C2=O)c1	25	14	16	0	14	x
Cc1nnc(NC(=O)c2cc(S(=O)(=O)N3CCCCC3)ccc2Cl)s1	1	3	-8	2	11	x
O=C(Nc1nc2c(F)cccc2s1)c1ccco1	55*	22	37	-3	32	54*
Cc1cccc(OCc2nnc(SCC(=O)Nc3cccc(C(=O)N4CCOCC4)c3)o2)c1C	4	-14	9	16	15	x
Cc1ccc(C(=O)Oc2cccc(NC(=O)c3ccccc3)c2)cc1C	31	11	34	22	17	x
CC1(c2cccc(Br)c2)NC(=O)N(CC(=O)Nc2ccc(F)cc2)C1=O (stereo unspecified)	-10	10	-10	16	-39	x
SMILES	tim23-1 inh	TIM10 inh	NLRP3 yeast inh	NALP1 inh	tim10-1 inh	tim23-1 confirm
CC1(c2ccccc2)CC(C)(C)N2C(=O)C(=O)c3cccc1c32 (stereo unspecified)	61*	-4	3	16	38	56*
C(=N\Nc1nc2ccccc2s1)/c1cccs1	59*	18	11	-3	0	38
COc1ccc2cc(C(=O)N3CCN(c4ccccc4OC)CC3)[nH]c2c1	59*	33	8	4	32	53*
COc1ccc(S(=O)(=O)N2CCCCCC2)cc1NC(=O)Cc1n[nH]c(=O)c2ccccc12	12	2	5	x	4	x
CCOc1ccc(-c2nc(CSCC(=O)NC3CC3)c(C)o2)cc1	21	-2	14	6	15	x
COc1ccc(N=C2S/C(=C\c3ccc(Cl)c([N+](=O)[O-])c3)C(=O)N2CCN(C)C)cc1	60*	35	27	41	40	-27
O=C(CN1CCOCC1)Nc1ncc(Cc2cccc(Cl)c2Cl)s1	14	32	6	23	34	x
CCN(CC)S(=O)(=O)c1csc(C(=O)NC2CCCCC2)c1	96*	-15	1	6	-3	17
Cc1ccc(-c2nn(-c3ccccc3)cc2NC(=O)CCl)cc1	65*	29	22	14	36	44*
O=C(NCCc1ccccc1)C(c1cccs1)N(C(=O)c1csnn1)C1CC1 (stereo unspecified)	13	16	-8	15	19	x
COC(=O)c1c(NC(=O)CN2CCN(c3ncccn3)CC2)sc(C(N)=O)c1C	2	5	5	23	-10	x
O=S(=O)(NN1CCOCC1)c1ccc(Br)cc1	-4	-4	12	4	-11	x
CCN1C(=O)c2cccc3c(S(=O)(=O)N(C(=O)c4ccncc4)c4ccc(OC)cc4)ccc1c23	52*	9	3	18	24	30
O=C1CN(C(=O)c2c(F)cccc2F)C(c2ccccc2)c2cc(Br)ccc2N1 (stereo unspecified)	25	22	12	6	20	x
CCC1CCc2sc(C(=O)NCC3CCCO3)cc2C1 (stereo unspecified)	51*	7	27	x	11	38
CC(C)(C)C(=O)c1sc(Nc2ccccc2)nc1N	53*	6	22	39	-34	41*
Cc1ccc([N+](=O)[O-])cc1NC(=S)NC(=O)c1cccs1	-16	-23	-8	14	1	x
CC(=O)COc1cc2c(-c3cc4ccccc4o3)cc(=O)oc2cc1C	16	4	8	14	-15	x
Cc1ccc(-c2nc3n(n2)Cc2ccccc2-3)cc1	54*	20	20	-11	14	50*
NNC(=O)c1cc2cc(Oc3ccccc3)ccc2[nH]1	59*	26	29	-2	37	15
Clc1cccc(Cl)c1C1Nc2cccc3cccc(c23)N1	53*	30	15	16	29	75*
CC(C)C(NC(=O)CCNC(=O)c1ccc(C(C)(C)C)cc1)c1nc2ccccc2[nH]1 (stereo unspecified)	-7	1	22	x	-1	x
NC(=O)c1ccc(N=Cc2c(O)ccc3ccccc23)cc1	57*	11	-4	x	22	45*
O=C(Cc1ccccc1)NNC(=O)Nc1cccc(Cl)c1	51*	9	-1	-2	-4	11
CCN(CC)c1ccc2c(C)c(-c3ccc(N)cc3)c(=O)oc2c1	55*	38	14	-1	24	67*
CC(C)(C)c1ccc(NC(=O)c2ccsc2)cc1	56*	25	41	6	24	48*
CCc1ccc(Nc2nnc(SCC(=O)c3c(N)n(C4CC4)c(=O)[nH]c3=O)s2)cc1	-3	3	23	x	-5	x
Cn1c(C=O)c(-c2ccc3c(c2)OCCO3)c2ccccc21	53*	27	12	x	27	53*
